# PME-1 primary – PME-1 (human) inhibition. recombinant PME-1, FP-Rh probe fluorescence polarization. inhibition, % at 5.9 µM. 320,000 tested, 0.53% active. AID 2130;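 active = inhibition above the campaign mean of all compounds plus 3 SD, cut at about 26% in these data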;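 also: competitive labeling of PME-1 active site by serine hydrolase directed probe; 0% = PME-1 with DMSO and 100% = wells lacking PME-1 enzyme; inhibitors block probe labeling so polarization falls and inhibition rises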
# Target sequence (Q9Y570 whole entry, looked up): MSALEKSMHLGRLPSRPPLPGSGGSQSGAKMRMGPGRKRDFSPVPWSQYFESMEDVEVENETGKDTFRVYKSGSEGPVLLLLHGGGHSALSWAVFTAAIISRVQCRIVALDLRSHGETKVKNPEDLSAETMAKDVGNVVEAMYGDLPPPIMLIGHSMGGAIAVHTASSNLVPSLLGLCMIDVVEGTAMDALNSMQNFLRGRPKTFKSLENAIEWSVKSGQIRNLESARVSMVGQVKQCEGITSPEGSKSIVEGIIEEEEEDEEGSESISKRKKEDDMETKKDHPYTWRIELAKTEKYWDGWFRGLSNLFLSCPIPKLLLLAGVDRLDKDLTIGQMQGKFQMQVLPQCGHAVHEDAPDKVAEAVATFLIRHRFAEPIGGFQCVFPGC
# PREPL inhibitor – inhibitors of human prolyl oligopeptidase-like enzyme PREPL; Q4J6C6; recombinant PREPL, fluorescence polarization activity-based probe; inhibition, % at 5.96 µM; 320,000 tested, 0.68% active; AID 2751; in the data active = inhibition above about 43%;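 also: 0% = enzyme with DMSO and 100% = wells lacking enzyme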
# LYPLA2 inh – blocks human lysophospholipase 2, a PME1 counter-screen | O95372 | recombinant LYPLA2, FP-Rh probe fluorescence polarization | inhibition, % at 5.9 µM | 320,000 tested, 0.38% active | AID 2177;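 active = inhibition above the screen-wide mean plus 3 SD, limit set per campaign, cut at about 26% in these data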;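 also: 0% = LYPLA2 with DMSO and 100% = wells lacking LYPLA2 enzyme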
# GSTO1 inh – GSTO1 inhibition, counter-screen for RBBP9 inhibitors; recombinant GSTO1, activity-based probe fluorescence polarization; 300,000 tested, 1.1% active; inhibition, % at 5.96 µM; AID 1974;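 active = inhibition above the campaign mean inhibition plus 3 SD, cut at about 35% in these data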;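 also: 0% = GSTO1-1 with DMSO and 100% = wells lacking GSTO1-1 enzyme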
# Target sequence (P78417 whole entry, looked up): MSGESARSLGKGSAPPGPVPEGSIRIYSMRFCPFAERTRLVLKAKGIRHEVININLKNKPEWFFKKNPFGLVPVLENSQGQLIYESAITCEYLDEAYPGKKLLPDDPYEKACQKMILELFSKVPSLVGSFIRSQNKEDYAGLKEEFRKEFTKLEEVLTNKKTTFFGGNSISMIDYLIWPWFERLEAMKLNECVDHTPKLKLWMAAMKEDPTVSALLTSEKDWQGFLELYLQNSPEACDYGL
# LYPLA1 inh – counter-screen for PME1 inhibitors: inhibitors of human LYPLA1 | 320,000 tested, 0.16% active | inhibition, % at 5.9 µM | recombinant LYPLA1, FP-Rh probe fluorescence polarization | O75608;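 active = inhibition above the mean of all tested compounds plus 3 SD, set per campaign, cut at about 14% in these data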;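 also: inhibitors block serine hydrolase probe labeling of LYPLA1 so polarization falls; 0% = enzyme with DMSO and 100% = wells lacking LYPLA1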
# Fam108B inh – Fam108B inhibition, counter-screen for RBBP9 inhibitors; 300,000 tested, 0.33% active; inhibition, % at 9.51 µM; recombinant Fam108B, FP-Rh probe fluorescence polarization;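 active = inhibition above the screen mean inhibition plus 3 SD, computed separately per campaign, cut at about 18% in these data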;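 also: inhibitors lower polarization as less probe binds the enzyme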
# LYPLA1 conf – LYPLA1 (human) inhibition, confirmation counter-screen; shares compounds with LYPLA1 inh; recombinant LYPLA1, FP-Rh probe fluorescence polarization; inhibition, % at 5.9 µM; 480 tested, 69% active; AID 2233;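 active = mean inhibition across replicates above the hit cutoff set in the primary screen, cut at about 15% in these data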;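 also: loss of FP-Rh probe labeling of LYPLA1 seen as lower polarization; 0% = LYPLA1 with DMSO and 100% = wells lacking LYPLA1 enzyme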
# LYPLA2 conf – counter-screen for PME1 inhibitors: confirmation of human LYPLA2 inhibitors; recombinant LYPLA2, FP-Rh probe fluorescence polarization; AID 2232; inhibition, % at 5.9 µM; 1,100 tested, 72% active; shares compounds with LYPLA2 inh;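 active = mean inhibition across replicates above the hit cutoff set in the primary screen, cut at about 26% in these data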;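 also: blocked labeling of the enzyme by serine hydrolase FP-Rh probe lowers polarization; 0% = enzyme with DMSO and 100% = wells lacking LYPLA2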
# * hit, by the source's call; . = no result given. Hits are enriched below; roughly 2% of the tested compounds scored in any of these assays.
SMILES,PME-1 primary,PREPL inhibitor,LYPLA2 inh,GSTO1 inh,LYPLA1 inh,Fam108B inh,LYPLA1 conf,LYPLA2 conf
S=c1[nH]nc(-c2cc3c(s2)-c2ccccc2CC3)o1,22,8,0,-23,17*,10,21*,.
COc1ccc(S(=O)(=O)N(C)CC(=O)N2CCN(c3ccc(F)cc3)CC2)cc1OC,3,9,37*,-1,22*,-2,21*,33*
O=C(c1ccc(N2CCN(CCO)CC2)nc1)N1CCOCC1,3,-5,8,-2,2,1,.,.
O=C(COC(=O)CN1C(=O)c2ccccc2C1=O)NC1CCCC1,-7,-5,-1,2,0,1,.,.
Cc1cc(Br)ccc1NC(=O)CNC(=O)CNc1cccc([N+](=O)[O-])c1,3,8,3,.,-2,.,.,.
CCOC(=O)CC/C(=N\NC(N)=O)c1ccc(OC)c(Cl)c1,-2,-6,4,2,1,17,.,.
Cc1ccc(NS(=O)(=O)c2cccc(C(=O)N3CCN(c4ncccn4)CC3)c2)cc1,31*,18,50*,.,24*,.,-1,2
CCN(CC)C(=O)c1ccc(S(=O)(=O)N2CCC(c3nc4ccccc4s3)CC2)cc1,8,-13,27*,2,6,2,.,16
COc1ccc(CN2CCN(Cc3cccc(Oc4ccccc4)c3)CC2)c(OC)c1OC,0,6,26*,-1,21*,3,31*,21
N#Cc1c(NC(=O)CSc2nc(N)cc(=O)[nH]2)sc2c1CCCC2,2,7,14,-19,46*,0,47*,.
O=C(Nc1ccc2oc(-c3cccnc3)nc2c1)c1ccc2c(c1)OCCO2,-15,10,47*,11,21*,-6,53*,49*
CCOc1nc(NCCN2CCOCC2)nc(Nc2ccc([N+](=O)[O-])cc2)n1,-2,38,0,-1,-3,-5,.,.
COc1ccc(C(=O)NC(=S)Nc2ccc(CN3CCOCC3)cc2)cc1Cl,2,-13,60*,3,22*,-3,21*,46*
O=C(NCCNC(=O)c1cc(OCC(F)(F)F)ccc1OCC(F)(F)F)Nc1cccc(C(F)(F)F)c1,-5,-9,61*,-5,33*,2,44*,50*
Cc1ccc(NC(=O)CSc2nc(=O)n(CCN(C)C)c3c2CCCC3)cc1Cl,1,30,3,-15,-5,0,.,.
Cc1ccc2nc(NCc3ccco3)c(C=NCc3ccco3)c(=O)n2c1,3,10,32*,1,0,2,.,-3
CC1CC(C)CN(C(=O)COC(=O)c2ccc3c(c2)OCCO3)C1 (centres undefined),.,-6,.,.,.,.,.,.
Cc1c([N+](=O)[O-])cc(C(=O)Nc2ccc(Cc3ccncc3)cc2)cc1[N+](=O)[O-],7,3,29*,-3,2,-1,.,28*
CC(=O)Nc1nc(C)c(CCC2OCCO2)c(=O)[nH]1,0,4,1,8,5,1,.,.
Cn1c(CCN2CCN(c3ccccn3)CC2)nc2cc(NS(=O)(=O)c3ccc(Cl)cc3)ccc21,-3,-9,8,2,-2,11,.,.
O=C(C[n+]1ccc(Cc2ccccc2)cc1)Nc1ccccc1,-3,9,-3,0,2,3,.,.
O=C(CCCN1C(=O)NC2(CCCC2)C1=O)NCc1ccccc1,5,4,3,.,0,.,.,.
COc1ccc(C(CNC(=O)COc2ccc(-c3ccccc3)cc2)N2CCOCC2)cc1 (centres undefined),5,20,44*,-6,45*,1,57*,45*
CC(=O)c1sc(NC(=O)C2CCN(C(=O)c3ccccc3C)CC2)nc1-c1ccccc1,10,-6,27*,-6,25*,1,32*,14
CCC(=O)N1CCN(c2ccc(NC(=S)NC(=O)c3ccc(OC)c([N+](=O)[O-])c3)cc2)CC1,7,5,63*,7,56*,1,70*,81*
SMILES,PME-1 primary,PREPL inhibitor,LYPLA2 inh,GSTO1 inh,LYPLA1 inh,Fam108B inh,LYPLA1 conf,LYPLA2 conf
Nc1nc(NCc2ccco2)nc(N2CCN(Cc3ccccc3)CC2)c1[N+](=O)[O-],5,-6,48*,-11,29*,0,42*,48*
COc1ccc(N2CCN(c3ccnc4cc(Cl)ccc34)CC2)cc1,9,36,26*,-6,5,2,.,19
COc1ccc(CC(C)N2CCN(c3cccc(C(F)(F)F)c3)CC2)cc1OC (centres undefined),0,9,31*,9,25*,4,32*,35*
CC(c1ccccc1)n1c(SCC(=O)Nc2ccccc2)n[nH]c1=O (centres undefined),-5,-15,-7,3,-2,-3,.,.
CCOC(=O)c1ccc(NC(=S)Nc2ccccc2N)cc1,0,3,3,3,1,-1,.,.
C/C(=N\NC(=O)C1CCCN(S(=O)(=O)c2ccccc2)C1)c1cccnc1 (centres undefined),0,-9,-1,4,3,-2,.,.
CCN1CCN(C(=O)c2ccc(COc3cccc(Cl)c3)o2)CC1,0,-11,5,1,3,0,.,.
COc1cc(/C=C(/C#N)C(=O)Nc2ccccc2)ccc1OCc1ccc(C(=O)O)cc1,0,-4,14,-11,1,-1,.,.
CC1CN(C(=O)COC(=O)c2cc(Cl)ccc2[N+](=O)[O-])CC(C)O1 (centres undefined),-2,-6,2,0,-2,-1,.,.
NC(=O)Cc1ncc(C(F)(F)F)cc1Cl,-6,4,5,6,-2,-1,.,.
CCN(C(=O)c1ccc2c(SCC(=O)O)c3c(nc2c1)CCC3)c1cc(Cl)ccc1OC,20,0,5,-12,1,-1,.,.
O=C(OCC(=O)N1CCN(Cc2ccccc2)CC1)c1cc(Cl)ccc1[N+](=O)[O-],2,18,39*,.,9,.,.,40*
O=S(=O)(/N=C(/Nc1ccccc1F)c1ccccc1)c1ccccc1,-2,-1,-4,-5,3,0,.,.
COc1ccc(C(=O)NC(=S)Nc2ccc(N3CCOCC3)c(Cl)c2)cc1[N+](=O)[O-],1,12,60*,1,50*,-6,54*,61*
Brc1cccc(OCCCCN2CCCCC2)c1,-1,5,0,-2,0,2,.,.

# Compound activity (PubChem BioAssay)
